Active and inactive are the calls of the source.
Columns and labels:
[1] = test system: PRMT1 (protein arginine N-methyltransferase 1); assay: PRMT1 binders on small-molecule microarrays, primary screen, biochemical, small-molecule microarray, 635 nm fluorescence (AID 1088); conditions: small-molecule microarray binding, higher = more signal;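 note: binding of Prmt1 protein to compounds spotted on small-molecule microarray slides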
[2] = yeast growth modulation, basal conditions, primary screen, YJM789 clinical isolate, OD600, 24 h (AID 1089);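 note: growth of clinical yeast isolate S. cerevisiae YJM 789 seeded 1000 cells per well; test concentration not given here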; conditions: S. cerevisiae YJM789 growth, higher = more signal, called active from +8 up or from −8 down
[3] = fission yeast growth modulation, primary screen, strain 972, OD600, 24 h, no modulator (AID 1090);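 note: basal condition with compound alone and no growth modifier present; test concentration not given here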; conditions: S. pombe 972 growth, higher = more signal, called active from +8 up or from −8 down
[4] = S. cerevisiae growth modulation with rapamycin, primary screen, strain BY4716, OD600, 96 h (AID 1091); conditions: higher = more signal, called active from +8 up or from −8 down; note: test concentration not given here
[5] = target: Torsin-1A-interacting protein 2 (Homo sapiens) (UniProt Q8NFQ8); assay: LULL1 binders on small-molecule microarray, primary screen, cell lysate, human LULL1 lysate, 635/667 nm fluorescence (AID 1092); conditions: hLULL1 lysate binding, 635 nm fluorescence, higher = more signal;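 note: probe is lysate of COS7 cells overexpressing human LULL1; score merges per-feature 667 nm fluorescence with signal-to-noise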
Torsin-1A-interacting protein 2 (Homo sapiens), sequence (Q8NFQ8 whole entry, looked up): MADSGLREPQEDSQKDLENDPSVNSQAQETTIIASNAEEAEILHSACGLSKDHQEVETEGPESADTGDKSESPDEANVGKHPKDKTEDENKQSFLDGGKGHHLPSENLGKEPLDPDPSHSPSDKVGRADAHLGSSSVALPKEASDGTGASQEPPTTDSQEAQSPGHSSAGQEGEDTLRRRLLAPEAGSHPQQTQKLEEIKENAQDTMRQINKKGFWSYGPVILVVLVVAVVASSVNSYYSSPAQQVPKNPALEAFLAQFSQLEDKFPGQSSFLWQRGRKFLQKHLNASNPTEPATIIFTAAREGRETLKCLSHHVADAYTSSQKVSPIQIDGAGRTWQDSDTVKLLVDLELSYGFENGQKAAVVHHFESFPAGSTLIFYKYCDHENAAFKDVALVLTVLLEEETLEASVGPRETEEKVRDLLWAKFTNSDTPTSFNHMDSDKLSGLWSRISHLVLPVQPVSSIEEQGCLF

[6] = E. coli growth modulation, two-sided OD650, primary screen, E. coli filamentation project, strain DRC41, 24 h (AID 1093); conditions: OD650, 24 h, higher = more signal, called active from +8 up or from −8 down;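 note: MC1000 strain lacking acrAB efflux and sulA so SOS filamentation is blocked; test concentration not given here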
[7] = small-molecule microarray binders of probe aLefty2, primary screen, biochemical, biotinylated probe, 635/667 nm fluorescence (AID 1094); conditions: higher = more signal;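 note: score merges spot fluorescence near 667 nm with spot signal-to-noise ratio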
[8] = test system: Noggin (protein binding on small-molecule microarray); assay: Noggin binders on small-molecule microarray, primary screen, biochemical, 635/667 nm fluorescence (AID 1095); conditions: 635 nm fluorescence, higher = more signal;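 note: score merges 667 nm feature fluorescence with signal to noise over triplicate slides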
[9] = target: Neurogenic locus notch homolog protein 3 (Homo sapiens) (UniProt Q9UM47); assay: NOTCH3 binders on small-molecule microarray, primary screen, biochemical, 635/667 nm fluorescence (AID 1096); conditions: NOTCH3 binding, 635 nm fluorescence, higher = more signal
Neurogenic locus notch homolog protein 3 (Homo sapiens), sequence (Q9UM47 whole entry, looked up): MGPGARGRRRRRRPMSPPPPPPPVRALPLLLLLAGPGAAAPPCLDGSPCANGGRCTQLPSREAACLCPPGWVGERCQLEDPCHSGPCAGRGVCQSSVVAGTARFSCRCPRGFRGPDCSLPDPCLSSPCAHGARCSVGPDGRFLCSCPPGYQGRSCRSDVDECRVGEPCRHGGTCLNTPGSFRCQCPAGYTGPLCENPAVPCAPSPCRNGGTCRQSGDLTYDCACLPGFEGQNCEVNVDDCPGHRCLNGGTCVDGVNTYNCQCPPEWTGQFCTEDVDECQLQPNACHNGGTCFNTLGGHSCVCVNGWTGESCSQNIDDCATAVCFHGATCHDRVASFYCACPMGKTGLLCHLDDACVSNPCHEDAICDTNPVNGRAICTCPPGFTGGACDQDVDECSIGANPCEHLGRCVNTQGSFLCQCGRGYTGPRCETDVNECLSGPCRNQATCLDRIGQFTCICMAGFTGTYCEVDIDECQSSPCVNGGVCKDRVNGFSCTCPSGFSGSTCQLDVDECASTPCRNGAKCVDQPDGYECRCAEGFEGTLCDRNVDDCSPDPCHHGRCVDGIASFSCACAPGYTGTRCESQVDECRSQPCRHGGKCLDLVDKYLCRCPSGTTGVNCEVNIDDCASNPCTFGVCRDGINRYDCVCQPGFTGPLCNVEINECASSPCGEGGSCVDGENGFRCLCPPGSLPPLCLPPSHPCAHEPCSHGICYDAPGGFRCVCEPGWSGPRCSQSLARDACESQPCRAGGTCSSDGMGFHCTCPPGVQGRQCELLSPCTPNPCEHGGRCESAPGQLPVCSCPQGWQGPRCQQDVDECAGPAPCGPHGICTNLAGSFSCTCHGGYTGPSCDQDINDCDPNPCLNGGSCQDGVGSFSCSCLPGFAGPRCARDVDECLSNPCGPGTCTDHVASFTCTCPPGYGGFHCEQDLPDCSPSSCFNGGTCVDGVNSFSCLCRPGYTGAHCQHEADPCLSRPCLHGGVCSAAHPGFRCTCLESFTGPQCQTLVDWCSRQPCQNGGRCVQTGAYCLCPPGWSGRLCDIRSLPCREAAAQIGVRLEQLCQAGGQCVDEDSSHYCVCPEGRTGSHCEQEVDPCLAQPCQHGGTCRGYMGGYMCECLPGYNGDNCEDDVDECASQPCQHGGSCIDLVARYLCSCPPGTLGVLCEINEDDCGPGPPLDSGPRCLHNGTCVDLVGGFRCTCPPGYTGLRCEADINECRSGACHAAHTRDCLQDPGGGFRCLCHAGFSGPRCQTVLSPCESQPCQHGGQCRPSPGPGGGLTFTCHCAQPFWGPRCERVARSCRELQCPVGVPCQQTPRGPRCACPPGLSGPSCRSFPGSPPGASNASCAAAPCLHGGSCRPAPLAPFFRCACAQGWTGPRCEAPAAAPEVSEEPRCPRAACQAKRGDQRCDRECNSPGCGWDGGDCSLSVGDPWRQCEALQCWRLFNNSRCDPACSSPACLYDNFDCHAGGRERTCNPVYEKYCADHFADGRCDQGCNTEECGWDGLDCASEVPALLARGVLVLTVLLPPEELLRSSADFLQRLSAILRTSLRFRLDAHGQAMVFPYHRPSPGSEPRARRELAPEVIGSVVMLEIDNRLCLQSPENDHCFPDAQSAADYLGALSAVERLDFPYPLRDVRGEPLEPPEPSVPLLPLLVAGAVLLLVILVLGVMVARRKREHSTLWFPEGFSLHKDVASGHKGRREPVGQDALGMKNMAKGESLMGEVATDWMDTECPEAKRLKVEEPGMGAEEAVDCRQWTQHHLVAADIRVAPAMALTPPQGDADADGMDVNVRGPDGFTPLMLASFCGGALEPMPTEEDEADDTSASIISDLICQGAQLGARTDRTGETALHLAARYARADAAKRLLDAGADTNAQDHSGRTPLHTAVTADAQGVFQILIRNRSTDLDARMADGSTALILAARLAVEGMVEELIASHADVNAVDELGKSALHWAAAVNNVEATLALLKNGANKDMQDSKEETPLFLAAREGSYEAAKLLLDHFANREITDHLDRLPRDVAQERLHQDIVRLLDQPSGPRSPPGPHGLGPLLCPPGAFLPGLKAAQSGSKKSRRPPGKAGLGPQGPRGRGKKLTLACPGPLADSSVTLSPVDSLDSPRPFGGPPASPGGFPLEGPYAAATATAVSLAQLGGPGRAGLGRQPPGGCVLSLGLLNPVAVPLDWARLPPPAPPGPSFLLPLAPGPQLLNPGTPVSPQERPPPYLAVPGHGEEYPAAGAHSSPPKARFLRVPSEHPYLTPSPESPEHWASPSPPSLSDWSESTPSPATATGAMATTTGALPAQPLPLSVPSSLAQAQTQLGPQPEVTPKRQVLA

[10] = small-molecule microarray binders of probe aEGFR, primary screen, biochemical, biotinylated probe, 635/667 nm fluorescence (AID 1097); conditions: higher = more signal;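 note: probe is a biotinylated anti-EGFR antibody binding compounds printed on slides; score combines fluorescence near 667 nm and signal to noise of each spot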

Row | Structure (SMILES) | composite z-score [1] | z-score [2] | z-score [3] | z-score [4] | composite z-score [5] | z-score [6] | composite z-score [7] | composite z-score [8] | composite z-score [9] | composite z-score [10]
1 | CC(C)[C@H]1COC(=O)N1C(=O)[C@H]1[C@@H](c2ccccc2)N(c2ccccc2)O[C@@H]1C | 0.842 | -0.384 (inactive) | -2.87 (inactive) | 0.0611 (inactive) | 1.29 | 0.874 (inactive) | -0.0023 | 0.403 | 0.757 | -0.12
2 | CO[C@H]1O[C@H](CO)[C@@H](OC(=O)Nc2ccc(C(F)(F)F)cc2)[C@H](OC(=O)Nc2ccccc2)[C@@H]1OC(=O)Nc1ccccc1 | 1.54 | 0.0975 (inactive) | 0.252 (inactive) | 0.168 (inactive) | 3.11 | -0.142 (inactive) | -0.0657 | 1.24 | 0.968 | -0.289
3 | O=C1OCC=C[C@H]2OC34C=CCN(Cc5ccccc5)C(=O)[C@H]3N(CCCO)C(=O)[C@@H]4[C@@H]12 (stereo not given in full) | 0.733 | 0.393 (inactive) | -0.885 (inactive) | -0.38 (inactive) | 3.71 | 2.76 (inactive) | 0.694 | 0.319 | 0.288 | -0.0703
4 | NC(=O)NCC#Cc1ccc2c(c1)[C@]1(C(=O)N2)[C@H](c2ccccc2OCCO)N2[C@H](c3ccccc3)[C@H](c3ccccc3)OC(=O)[C@H]2[C@@H]1C(=O)N1CCCCCCC1 | 1.55 | 0.456 (inactive) | -1.36 (inactive) | 1.49 (inactive) | 4.09 | 1.26 (inactive) | 1.79 | 1.8 | 1.11 | 1.21
5 | C=C(/C(=C/C[C@@H](OC(=O)c1ccncc1)c1ccc(CO)o1)c1cc(C(=O)OC)ccc1OC)C(C)C | 1.53 | 0.523 (inactive) | -1.28 (inactive) | -0.414 (inactive) | 2.47 | 0.481 (inactive) | -0.129 | 0.855 | 1.03 | 0.0073
6 | [N-]=[N+]=NCc1ccccc1C[C@]1(C(N)=O)N=C(c2ccc(OCCCO)cc2)O[C@H]1c1ccccc1N=[N+]=[N-] | 1.37 | 1.22 (inactive) | 1.29 (inactive) | 1.39 (inactive) | 2.84 | -0.0072 (inactive) | 0.175 | -0.433 | 0.616 | 0.268
7 | COCCOC(=O)N1C(=O)[C@@]2(c3cc(C#CC4(O)CCCCCC4)ccc31)[C@H](c1ccc(O)cc1)N1[C@H](c3ccccc3)[C@H](c3ccccc3)OC(=O)[C@H]1[C@@H]2C(=O)N1CCc2cc(OC)c(OC)cc2C1 | 1.56 | -0.749 (inactive) | -0.395 (inactive) | -0.494 (inactive) | 2.41 | 1.45 (inactive) | -0.0719 | -0.435 | -0.551 | -0.226
8 | [N-]=[N+]=NCc1ccccc1[C@@H]1OC(c2ccc(OCCCO)cc2)=N[C@]1(Cc1ccccc1N=[N+]=[N-])C(N)=O | 1.55 | -0.0556 (inactive) | -1.33 (inactive) | -0.91 (inactive) | 3.29 | 0.43 (inactive) | 0.361 | 0.37 | 1.04 | 0.171
9 | CCCNC(=O)[C@@]1(C)c2ccccc2C(=O)N(Cc2cc(C(F)(F)F)cc(C(F)(F)F)c2)[C@H]1c1ccc(CO)cc1 | 1.43 | 0.0841 (inactive) | -0.25 (inactive) | -0.49 (inactive) | 2.59 | -0.667 (inactive) | -0.119 | -0.675 | -0.131 | -0.137
10 | O=C(NCC(O)CO)[C@@]1(Cc2ccccc2)COC(c2ccc(OCCCO)cc2)=N1 (stereo not given in full) | -0.546 | 0.0965 (inactive) | -0.92 (inactive) | -0.639 (inactive) | 1.1 | 0.869 (inactive) | -0.0809 | -0.891 | -1.18 | 0.132
11 | C=C(C(=O)CC[C@H](OC(=O)c1cccnc1)c1ccccc1OCCO)C(C)C | 1.53 | -2.6 (inactive) | -0.267 (inactive) | -0.598 (inactive) | 1.58 | -0.0377 (inactive) | 0.0692 | 1.71 | 0.423 | 0.0004
12 | COCCn1c(C(=O)N(C)C)cc2c1C[C@H]1CN(C(=O)c3ccccc3)[C@@](Cc3ccc(F)cc3)(C(=O)OC)[C@@H]21 | 0.0294 | 0.296 (inactive) | 0.75 (inactive) | 0.247 (inactive) | 3.05 | 0.782 (inactive) | 0.214 | -0.3 | 0.328 | 0.0492
13 | CC(C)(C)OC(=O)CC[C@]1(C(=O)NCC(O)CO)N=C(c2ccc(OCCCO)cc2)O[C@H]1c1ccccc1CN=[N+]=[N-] (stereo not given in full) | 1.06 | -0.624 (inactive) | -0.867 (inactive) | -0.859 (inactive) | 3.59 | 0.301 (inactive) | 0.716 | 0.27 | 1.08 | 0.61
14 | Cc1ccc(F)cc1S(=O)(=O)N[C@@H]1CCN(Cc2ccc(C(F)(F)F)cc2)C1 | 1.14 | -1.27 (inactive) | -20.3 (active) | -1.1 (inactive) | 1.08 | -4.8 (inactive) | -0.227 | 0.412 | -0.145 | -0.218
15 | Cc1ccc(S[C@]2(C(=O)NCCN3CCOCC3)CC(=O)N(C3CCCCC3)[C@@H]2c2ccc(CO)cc2)cc1 | 1.05 | -0.0801 (inactive) | -0.134 (inactive) | -0.942 (inactive) | 3.05 | -0.114 (inactive) | -0.072 | 0.218 | 0.404 | -0.111
16 | CC(c1ccccc1)C(O)C1C=CC2C(=O)N(c3ccccc3)C(=O)C2N1Nc1ccccc1F (stereo not given) | 1.26 | -1.11 (inactive) | 1.15 (inactive) | -1.99 (inactive) | 2.87 | 0.198 (inactive) | 0.0841 | -0.138 | 1.14 | -0.0192
17 | C=C[C@H](OC)[C@@H](OC(=O)Nc1ccc(SC)cc1)c1ccc(OCCO)cc1 | 1.15 | 0.458 (inactive) | -0.339 (inactive) | 0.513 (inactive) | 2.67 | 1.15 (inactive) | -0.0478 | -0.555 | -0.179 | 0.507
18 | CC1CC/C=C\[C@H]2OC34C=CCN(CCN5CCOCC5)C(=O)[C@H]3N(CCCCCO)C(=O)[C@@H]4C2C(=O)O1 (stereo not given in full) | -0.632 | -0.631 (inactive) | -0.726 (inactive) | -0.206 (inactive) | -1.13 | -0.497 (inactive) | -0.339 | -1.02 | -1.17 | -0.158
19 | Cc1ccc(S[C@]2(C(=O)NCC(F)(F)F)CC(=O)N(C3Cc4ccccc4C3)[C@@H]2c2ccc(CO)cc2I)cc1 | -0.535 | 0.0775 (inactive) | -0.967 (inactive) | 1.81 (inactive) | 1.18 | -0.701 (inactive) | 0.157 | -0.883 | -1.08 | -0.255
20 | [N-]=[N+]=NCc1ccccc1C[C@]1(C(=O)N2CCOCC2)N=C(c2ccc(OCCCO)cc2)O[C@H]1c1ccccc1 | 1.46 | -0.432 (inactive) | -9.19 (active) | 31.6 (active) | 2.33 | 1.33 (inactive) | -0.162 | 1.15 | 0.673 | -0.0509
21 | C=CCC(OC(C)=O)[C@@H]1[C@@H](N(Cc2cc3ccccc3o2)C(=O)c2cccc3ccccc23)c2cc(OCCCO)ccc2N1C(=O)Cc1ccc2ccccc2c1 (stereo not given in full) | 0.37 | 0.263 (inactive) | 0.246 (inactive) | 0.445 (inactive) | 0.797 | 0.117 (inactive) | -0.0898 | -0.233 | -0.164 | -0.123
22 | CC1(C)C(=O)C(c2ccccc2)=C2CN3C(=O)N(CCc4ccccc4)C(=O)C3(Cc3ccccc3)C=C21 (stereo not given) | -0.377 | 0.672 (inactive) | 2.28 (inactive) | 5.82 (inactive) | 2.83 | -0.723 (inactive) | 0.336 | -0.264 | 1.12 | 0.164
23 | CO[C@H]1O[C@H](CO)[C@@H](OC(=O)Nc2ccccc2-c2ccccc2)[C@H](OC(=O)Nc2ccccc2-c2ccccc2)[C@H]1OC(=O)Nc1ccccc1-c1ccccc1 | 1.54 | 3.06 (inactive) | 2.48 (inactive) | 10.6 (active) | 3.23 | 0.956 (inactive) | 0.115 | 0.65 | 1.08 | 0.0553
24 | CCCCCN1CC=CC23O[C@@H]4C=CCCOC(=O)C4[C@H]2C(=O)N(CCCO)[C@@H]3C1=O (stereo not given in full) | 0.229 | 0.0103 (inactive) | -1.3 (inactive) | -0.506 (inactive) | -0.651 | 2.22 (inactive) | -0.257 | -0.272 | 0.0424 | -0.223
25 | COc1cc(NN2C(C(O)c3ccccc3)C=CC3C(=O)N(c4ccccc4)C(=O)C32)cc(OC)c1OC (stereo not given) | 1.34 | 0.694 (inactive) | -0.933 (inactive) | 0.126 (inactive) | 3.5 | -0.288 (inactive) | 0.17 | 0.833 | 1.03 | 0.016
26 | COC(=O)C(CC#Cc1ccc2c(c1)[C@]1(C(=O)N2)[C@H](C(=O)N2CCCCCCC2)[C@H]2C(=O)O[C@H](c3ccccc3)[C@H](c3ccccc3)N2[C@@H]1c1ccccc1OCCO)C(=O)OC | 1.54 | 0.293 (inactive) | -0.97 (inactive) | 0.172 (inactive) | 5.3 | -0.823 (inactive) | 1.89 | 2.44 | 1.02 | 1.46
27 | CC(=O)N1Cc2ccccc2C[C@@]2(N=C(c3ccc(OCCCO)cc3)O[C@H]2c2ccccc2)C1=O | 1.53 | -3.56 (inactive) | -3.68 (inactive) | 17.1 (active) | 3.32 | 1.5 (inactive) | 0.215 | 1.47 | 1.11 | 0.107
28 | CC(C)N1C(=O)c2ccccc2[C@](C)(C(=O)NCCCN(C)C)[C@@H]1c1ccc(CO)cc1 | -0.109 | -0.763 (inactive) | -1.26 (inactive) | -1.36 (inactive) | 2.41 | 0.0321 (inactive) | 0.0071 | -0.818 | -1.28 | -0.22
29 | COc1cc(CO)cc(I)c1O[C@H]1C=C(C(=O)NCCO)C[C@@H](N(CCc2cccc(F)c2)C(=O)CCC2CCCC2)[C@@H]1O | 1.55 | 0.645 (inactive) | -6.99 (inactive) | -1.02 (inactive) | 1.7 | 0.0555 (inactive) | -0.0632 | 1.91 | 0.922 | -0.0302
